Experimental data as given in PubChem BioAssay AID2685 (National Center for Advancing Translational Sciences (NCATS), 2010).
In all, about 320,000 compounds went through this assay and about 2,100 (0.66%) were called active. Roughly 53% stayed inconclusive and do not appear here. The sample holds actives, similar compounds and a random draw of the others, so the mix is not that of the screen. Calls follow the shape of the dose curve; as a rule, active = well fitted inhibition curve with a large enough effect in the signal ratio, with a control signal flat (not every such curve was filed as active); inconclusive = small, poorly fitted or top-dose-only effect, or effect the other way, or a change in a side signal; inactive = flat fitted curve, though single readings scatter; the % refers to the signal ratio.

Experiment: qHTS Assay for Lipid Storage Modulators in Drosophila S3 Cells;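 as to cell number change: cells counted by Cell Tracker Red CMTPX staining in the red channel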; as to lipid storage change, negative = inhibition: % is scaled to controls: 0 for no effect and ±100 for the full control effect
Settings: BODIPY lipid droplet fluorescence, 18-24 h, cells fed with added oleic acid; cell number change: measured here: cell count max response; series mostly up to 46.1 µM; lipid storage change, negative = inhibition: at the top concentration
Outline: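 Laser-scanning cytometry quantifies lipid droplet accumulation (500–530 nm total intensity; droplet/cell object ratio) in oleic acid-fed (400 uM added) Drosophila S3 cells treated with a concentration series. 20 uM Triacsin C defined 100% inhibition.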
Potency is read from the fitted curve at half-maximal effect.

Which results are given for `COc1ccc(NC(=O)COC(=O)[C@@H]2CCCN2C(=O)c2cccs2)cc1`?
Potency: 29.1 µM (active); cell number change: 7.9%

With `COCCn1c(SCC(=O)NC(C)c2ccc(F)cc2)nc2ccccc21` (stereo unspecified) as the molecule, how does the “lipid storage change, negative = inhibition” value read?
Its value is -22.5% (inactive).

And the cell number change?
The cell number change was 25.2%.

What does the source list for `CCC(C)(C)NC(=O)CN(Cc1cccs1)C(=O)C(=O)Nc1ccc2c(c1)OCCO2`?
lipid storage change, negative = inhibition: -17.7% (inactive); cell number change: 3.41%

For `CC(C)c1cc(C(=O)N2CCCC(C(=O)c3ccc4ccccc4c3)C2)on1` (stereo unspecified), which “lipid storage change, negative = inhibition” value is on record?
Its value is 6.79% (inactive).

Which Potency does the source give for `CC1(C)CC(N2CCN(C(c3ccccc3)c3ccccc3)CC2)=CC(=[N+]2CCCCC2)C1` here?
The Potency was 2.06 µM (active).

And the cell number change?
Its cell number change is -24.2%.

With `Cc1ccc(C(=O)OCC(=O)NCCC2=CCCCC2)cc1N` as the molecule, how does the “outcome” value read?
The value was “inactive”.

With `CCn1c(=O)c2sccc2n2c(CCCC(=O)NC3CCN(Cc4ccccc4)CC3)nnc12` as the molecule, how does the “lipid storage change, negative = inhibition” value read?
The value was -11.5% (inactive).

Which results are given for `O=C(CSc1nnc2c(Cl)cc(C(F)(F)F)cn12)Nc1ccc2c(c1)OCO2`?
lipid storage change, negative = inhibition: 18.7% (inactive); cell number change: -8.45%

Which “outcome” value does the source give for `CC(CNC(=O)Cn1ccc2cc(S(=O)(=O)N3CCCC3)ccc21)c1ccccc1` (stereo unspecified) here?
Its value is “inactive”.

What about the cell number change of the same molecule?
The cell number change was 5.34%.

What does the source list for `Cc1ccc(/C=C2\Oc3cc(OC(=O)N4CCOCC4)ccc3C2=O)cc1`?
lipid storage change, negative = inhibition: 2.13% (inactive); cell number change: 0.311%

With `CCS(=O)(=O)c1ncc(Cl)c(C(=O)Nc2ccc(S(=O)(=O)N3CCCC(C)C3)cc2)n1` (stereo unspecified) as the molecule, how does the Potency read?
The Potency was 0.146 µM (active).

What about the cell number change of the same molecule?
The cell number change was -27.2%.

With `COc1ccccc1NC(=O)c1ccc2nsnc2c1` as the molecule, how does the Potency read?
The Potency was 3.66 µM (active).

And the cell number change?
The cell number change was 21.1%.

What does the source list for `COC(=O)c1[nH]c2ccc(Cl)cc2c1NC(=O)C1CC1`?
lipid storage change, negative = inhibition: 8.69% (inactive); cell number change: 1.77%

What does the source list for `Cc1ccnc(NS(=O)(=O)c2cccc([N+](=O)[O-])c2)c1`?
lipid storage change, negative = inhibition: -5.01% (inactive); cell number change: 3.2%

Which “lipid storage change, negative = inhibition” value does the source give for `Cc1cccc(C(=O)Nc2ccc(C)c(OC(=O)c3cccc(C)c3)c2)c1` here?
Its value is 0.347% (inactive).

What about the cell number change of the same molecule?
The cell number change was -20.4%.

Which “lipid storage change, negative = inhibition” value does the source give for `COc1cccc(CC(=O)Nc2nc3c(s2)C(=O)CC(C)(C)C3)c1` here?
The value was 6.69% (inactive).

With `COc1ccc(OCC(=O)OCC(=O)NC2CCCCC2C)cc1` (stereo unspecified) as the molecule, how does the “lipid storage change, negative = inhibition” value read?
The value was -7.59% (inactive).

What about the cell number change of the same molecule?
Its cell number change is 5.06%.

Which “lipid storage change, negative = inhibition” value does the source give for `CCOC(=O)c1ccc(NC(=S)N2CCCC(C)C2)cc1` (stereo unspecified) here?
Its value is -12.9% (inactive).

What about the cell number change of the same molecule?
The cell number change was 4.19%.

Which Potency does the source give for `CCN(C(=O)COC(=O)COc1ccc2c(C)cc(=O)oc2c1)C1CCS(=O)(=O)C1` (stereo unspecified) here?
The Potency was 0.0461 µM (active).

What about the cell number change of the same molecule?
The cell number change was -49.7%.

What does the source list for `Cc1ccc(NC(=S)N2CCC(C(N)=O)(N3CCCCC3)CC2)c(C)c1`?
lipid storage change, negative = inhibition: -4.88% (inactive); cell number change: -4.08%

Which “lipid storage change, negative = inhibition” value does the source give for `CCOc1ccc(CCNC(=O)C2CCCN(S(=O)(=O)N3CCOCC3)C2)cc1OCC` (stereo unspecified) here?
The value was -4.66% (inactive).

And the cell number change?
The cell number change was 0.288%.

Which “lipid storage change, negative = inhibition” value does the source give for `COc1ccc(Nc2ccc([N+](=O)[O-])cn2)cc1` here?
The value was 19.4% (inactive).

And the cell number change?
Its cell number change is 13.2%.

Which “outcome” value does the source give for `CCOC(=O)C1=C(COC(=O)/C=C/c2cccc(OC)c2OC)NC(=O)NC1C` (stereo unspecified) here?
Its value is “inactive”.

With `CCS(=O)(=O)N1CCCC(C(=O)NCCc2ccccc2)C1` (stereo unspecified) as the molecule, how does the Potency read?
The Potency was 25.9 µM (active).

And the cell number change?
Its cell number change is -14.3%.

With `O=C(Nc1cccc(C(F)(F)F)c1)c1cncs1` as the molecule, how does the “outcome” value read?
The value was “inactive”.

Which results are given for `Cc1cc(C(=O)N2CCCC(C(=O)c3ccc4ccccc4c3)C2)nn1C` (stereo unspecified)?
lipid storage change, negative = inhibition: 1.31% (inactive); cell number change: 11.4%

What does the source list for `O=C(NCCN1CCOCC1)c1ccc(CS(=O)c2ccccc2Cl)o1` (stereo unspecified)?
Potency: 4.11 µM (active); cell number change: -8.85%

Which “lipid storage change, negative = inhibition” value does the source give for `C[C@@H]1C=CC(=O)O[C@@H]1c1ccc(C(F)(F)F)cc1` here?
Its value is 16.1% (inactive).

And the cell number change?
Its cell number change is 9.88%.

For `O=C(Cn1cc([N+](=O)[O-])cn1)Nc1nc2ccccc2s1`, which “outcome” value is on record?
Its value is “inactive”.

With `Cc1nn(C)c(=S)n1-c1ccc(Cl)cc1` as the molecule, how does the “lipid storage change, negative = inhibition” value read?
Its value is -1.67% (inactive).

And the cell number change?
Its cell number change is 4.59%.

With `CC(=O)OCC1=C(C(=O)O)N2C(=O)C(NC(=O)c3ccc(COc4ccc(Cl)cc4)o3)C2SC1` (stereo unspecified) as the molecule, how does the “outcome” value read?
Its value is “inactive”.

And the cell number change?
Its cell number change is 12.1%.

Which “lipid storage change, negative = inhibition” value does the source give for `CCC(=O)Oc1ccc2c(=O)c(-c3ccc4ccccc4n3)c(CC)oc2c1C` here?
The value was 6.65% (inactive).

And the cell number change?
The cell number change was 1.88%.

For `CC(=O)Nc1ccc(S(=O)(=O)Nc2nnc(CC(C)(C)C)s2)cc1`, which “outcome” value is on record?
Its value is “inactive”.

And the cell number change?
The cell number change was 0.722%.

For `C/C(=N\NC(=O)c1c(C)nc2ccccn12)c1ccco1`, which “lipid storage change, negative = inhibition” value is on record?
The value was -0.446% (inactive).

And the cell number change?
The cell number change was -20.6%.

With `Cc1ccc(-c2noc(C3CCCN(C(=O)c4ccccc4Br)C3)n2)cc1` (stereo unspecified) as the molecule, how does the Potency read?
The Potency was 18.4 µM (active).

What about the cell number change of the same molecule?
Its cell number change is -26.6%.

Which results are given for `CCOC(=O)c1c(SCC(=O)Nc2nc(C)cs2)nc(=O)[nH]c1C`?
Potency: 13 µM (active); cell number change: 11.9%

Which results are given for `C=CCn1c(SCC(=O)Nc2nccs2)nnc1-c1cc2cccc(OC)c2o1`?
outcome: inactive; cell number change: -25.4%

What does the source list for `CC(=O)c1cccc(NC(=O)COC(=O)c2ccc(S(C)(=O)=O)c([N+](=O)[O-])c2)c1`?
lipid storage change, negative = inhibition: -16.9% (inactive); cell number change: -10.3%

Which results are given for `COc1ccc(NS(=O)(=O)c2ccc(C(=O)OC(C)C(=O)N3CCOCC3)cc2)cc1` (stereo unspecified)?
lipid storage change, negative = inhibition: -17.5% (inactive); cell number change: -5.78%

For `COC(=O)N1[C@H](Cc2ccccc2)C=C[C@]1(C)C(=O)NCc1ccccn1`, which “lipid storage change, negative = inhibition” value is on record?
The value was -3.63% (inactive).

What about the cell number change of the same molecule?
The cell number change was 11.5%.

Which Potency does the source give for `CC(=O)c1ccc(NC(=O)CCNS(=O)(=O)c2cccc3nonc23)cc1` here?
Its Potency is 23.1 µM (active).

What does the source list for `COc1cc(OC)c(CN2CCCCCCC2)cc1Br`?
Potency: 29.1 µM (active); cell number change: -11.5%

For `CC(C)(C)OC(=O)CN1C(=O)S/C(=C\c2ccc(-c3cccc(C(=O)O)c3)o2)C1=O`, which “lipid storage change, negative = inhibition” value is on record?
The value was -14.2% (inactive).

And the cell number change?
The cell number change was 2.36%.

Which results are given for `Cc1ccc(-c2cc(C(F)(F)F)n3ncc(C(=O)NCc4ccco4)c3n2)cc1`?
lipid storage change, negative = inhibition: -6.97% (inactive); cell number change: -26.7%

Which results are given for `CCc1c(C(=O)Nc2ccccc2)c(C)[nH]c(=S)c1C#N`?
lipid storage change, negative = inhibition: -4.8% (inactive); cell number change: 16.5%

Which “lipid storage change, negative = inhibition” value does the source give for `O=C(c1ccc(S(=O)(=O)Nc2cccc(C(F)(F)F)c2)cc1)N1CCC1` here?
Its value is 18.7% (inactive).

What about the cell number change of the same molecule?
Its cell number change is 1.62%.

What does the source list for `CC(NC(=O)COC(=O)CNC(=O)c1ccc(-c2ccccc2)cc1)c1ccccc1` (stereo unspecified)?
lipid storage change, negative = inhibition: 1.51% (inactive); cell number change: 0.973%
